Among the data in PubChem BioAssay (EPA / NIEHS) are outcome and AC50 values, retold here.

Experiment [1] can be described thus: ATG_E_Box_CIS: Attagene CIS-FACTORIAL HepG2 Assay for human Enhancer Box (E-box) (AID 2282936). Particulars: HepG2 E-box cis-reporter transcription, actives raise or lower the signal. The method in brief: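 Transiently transfected HepG2, endogenous TF-driven reporters, 24 h dosing. Readout: RT-PCR plus capillary electrophoresis of fluorescent reporter fragments. Gain or loss of signal fitted bidirectionally against DMSO baseline.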

A short description of experiment [2]: ATG_M_61_CIS: Attagene CIS-FACTORIAL HepG2 Assay for M61 Transcription Factor (Internal Marker) (AID 2282937). The conditions noted are these: HepG2 Attagene CIS-FACTORIAL M61 internal marker reporter; actives raise or lower the signal. In a few lines: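 This endpoint serves as an internal background control within a multiplexed HepG2 cis-reporter panel. Cells are exposed for 24 h; reporter mRNA is amplified, fluorescently labelled and sized by capillary electrophoresis, with DMSO as negative control.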

Experiment [3] is described as follows: ATG_M_19_CIS: Attagene CIS-FACTORIAL HepG2 Assay for M19 Transcription Factor (Internal Marker) (AID 2282939). Particulars: HepG2 Attagene CIS-FACTORIAL M19 internal marker reporter; actives raise or lower the signal. In a few lines:
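In this multiplexed cell assay, transiently transfected HepG2 reporter units report endogenous transcription-factor activity; after 24 hours of treatment, labelled reporter cDNA fragments are quantified by capillary electrophoresis and fitted bidirectionally against DMSO.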

Experiment [4] can be described thus: ATG_ERE_CIS: Attagene CIS-FACTORIAL HepG2 Assay for Estrogen Response Element (ERE) (AID 2282940). The conditions noted are these: HepG2 ERE cis-reporter, Attagene RNA transcript; actives raise or lower the signal. The method in brief: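 Measuring endogenous transcription factor output, the assay doses transfected HepG2 cells for 24 hours and quantifies reporter transcripts by fluorescent RT-PCR and capillary electrophoresis, with DMSO as baseline.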

A short description of experiment [5]: ATG_Ets_CIS: Attagene CIS-FACTORIAL HepG2 Assay for human Erythroblast Transformation Specific (ETS) (AID 2282941). Particulars: HepG2 ETS cis-reporter transcription; AC50: actives raise or lower the signal unless noted; outcome: actives raise or lower the signal unless noted. In a few lines: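 Cis-regulated reporter mRNA induction in HepG2 (transient transfection), 24 h exposure, RT-PCR plus capillary electrophoresis detection; DMSO serves as negative control and baseline.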

Experiment [6] addresses Hepatocyte nuclear factor 3-beta (Homo sapiens) (UniProt Q9Y261). Kind of experiment: ATG_FoxA2_CIS: Attagene CIS-FACTORIAL HepG2 Assay for human Forkhead box A2 (FOXA2) (AID 2282942). The conditions noted are these: HepG2 cis-reporter transcription factor activity, 24 h; actives raise or lower the signal. In a few lines:
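Cells: HepG2, transient multiplex reporter transfection. Exposure 24 h. Detection: reporter-specific RT-PCR, fluorescent labelling, restriction digest, capillary electrophoresis. Analysis: bidirectional curve fit, DMSO as negative control.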

A short description of experiment [7]: ATG_FoxO_CIS: Attagene CIS-FACTORIAL HepG2 Assay for human Forkhead box O (FoxO) (AID 2282943). The conditions noted are these: HepG2 Attagene cis-reporter, FoxO element, mRNA; actives raise or lower the signal. In a few lines: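 Read-out: fluorescence of 6-FAM-labelled reporter cDNA fragments resolved by capillary electrophoresis. Transiently transfected HepG2 cells were dosed for 24 h; activity fitted in both directions relative to DMSO controls.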

The nature of experiment [8]: ATG_GATA_CIS: Attagene CIS-FACTORIAL HepG2 Assay for human GATA Binding Protein (AID 2282944). Particulars: HepG2 GATA cis-element reporter, Attagene multiplex mRNA; actives raise or lower the signal. In a few lines: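 Measures endogenous transcription factor-driven reporter mRNA in HepG2 cells transiently carrying cis-regulated constructs. 24 h dosing; RNA via oligo(dT) reverse transcription, PCR, HpaI digestion, capillary electrophoresis; fitted relative to DMSO.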

Experiment [9] can be described thus: ATG_GLI_CIS: Attagene CIS-FACTORIAL HepG2 Assay for human Zinc Finger Protein GLI1 (AID 2282945). The conditions noted are these: HepG2, Attagene cis-factorial reporter mRNA, GLI element; actives raise or lower the signal. The method in brief: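 Transiently transfected HepG2 cells report endogenous transcription factor activity via cis-element-driven reporter units. After 24 h compound exposure, reporter mRNA was measured by RT-PCR with capillary electrophoresis; bidirectional fitting against DMSO baseline.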

In experiment [10] the target is Bile acid receptor (Homo sapiens) (UniProt Q96RI1). Kind of experiment: ATG_IR1_CIS: Attagene CIS-FACTORIAL HepG2 Assay for human Nuclear Receptor Subfamily 1 Group H Member 4 (NR1H4), IR1 submotif (AID 2282946). Particulars: IR1 reporter transcription, actives raise or lower the signal. The method in brief:
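Fluorescence of capillary-separated, HpaI-digested RT-PCR reporter products gave IR1-element mRNA induction in HepG2 cells 24 h after dosing. Endogenous transcription factors drove the cis-regulated reporters; activity was fitted bidirectionally against DMSO.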

Experiment [11] in a line: ATG_GRE_CIS: Attagene CIS-FACTORIAL HepG2 Assay for human Glucocorticoid Response Elements (GRE) (AID 2282947). Particulars: HepG2 GRE cis-reporter, Attagene multiplex mRNA; AC50: actives raise or lower the signal unless noted; outcome: actives raise or lower the signal unless noted. In a few lines:
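Read-out: fluorescent reporter-transcript fragments separated by capillary electrophoresis after RT-PCR. Transiently transfected HepG2 cells carrying cis-element-driven reporter units were dosed for 24 h; gain or loss of signal fitted against DMSO control.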

Experiment [12] can be described thus: ATG_ISRE_CIS: Attagene CIS-FACTORIAL HepG2 Assay for human Interferon Regulatory Factor 1 (IRF1) binding to an Interferon-Stimulated Response Element (ISRE) (AID 2282948). Particulars: HepG2 ISRE cis-reporter (Attagene), mRNA transcription readout; actives raise or lower the signal. The method in brief:
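Multiplexed mRNA reporter readout in human liver HepG2 cells: cis-element-driven reporters transfected, compound added for 24 h, transcripts amplified, fluorescently labelled and sized by capillary electrophoresis; curve fitting bidirectional against DMSO.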

Experiment [13] can be described thus: ATG_M_32_CIS: Attagene CIS-FACTORIAL HepG2 Assay for M32 Transcription Factor (Internal Marker) (AID 2282949).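 Note: background control marker of the multiplexed CIS panel rather than a real target.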 Particulars: HepG2 Attagene cis-factorial M32 reporter, mRNA; actives raise or lower the signal. In a few lines:
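Transient MRTU transfection of HepG2; 24 h compound treatment; TriZol RNA, oligo(dT) RT, reporter PCR, 6-FAM primer extension, HpaI cut, CE. Gain/loss of signal vs DMSO.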

Experiment [14] can be described thus: ATG_M_06_CIS: Attagene CIS-FACTORIAL HepG2 Assay for M06 Transcription Factor (Internal Marker) (AID 2282950). Particulars: HepG2 Attagene CIS-FACTORIAL M06 internal marker reporter; actives raise or lower the signal. In a few lines: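 One of many multiplexed endpoints: HepG2 reporter mRNA after 24 h dosing, detected by RT-PCR and capillary electrophoresis fluorescence; gain or loss of signal analysed against DMSO.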

In experiment [15] the target is Hypoxia-inducible factor 1-alpha (Homo sapiens) (UniProt Q16665). Kind of experiment: ATG_HIF1a_CIS: Attagene CIS-FACTORIAL HepG2 Assay for human Hypoxia Inducible Factor 1 (HIF1A) (AID 2282951). Particulars: HepG2 Attagene cis-factorial HIF1a reporter transcription; actives raise or lower the signal. The method in brief: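 HepG2, transient cis-reporter library, 24 h dosing. RNA → RT (oligo dT) → PCR → 6-FAM primer extension → HpaI → CE. Bidirectional curve fit vs DMSO.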
Chain of Hypoxia-inducible factor 1-alpha (Homo sapiens) (Q16665 whole entry, looked up): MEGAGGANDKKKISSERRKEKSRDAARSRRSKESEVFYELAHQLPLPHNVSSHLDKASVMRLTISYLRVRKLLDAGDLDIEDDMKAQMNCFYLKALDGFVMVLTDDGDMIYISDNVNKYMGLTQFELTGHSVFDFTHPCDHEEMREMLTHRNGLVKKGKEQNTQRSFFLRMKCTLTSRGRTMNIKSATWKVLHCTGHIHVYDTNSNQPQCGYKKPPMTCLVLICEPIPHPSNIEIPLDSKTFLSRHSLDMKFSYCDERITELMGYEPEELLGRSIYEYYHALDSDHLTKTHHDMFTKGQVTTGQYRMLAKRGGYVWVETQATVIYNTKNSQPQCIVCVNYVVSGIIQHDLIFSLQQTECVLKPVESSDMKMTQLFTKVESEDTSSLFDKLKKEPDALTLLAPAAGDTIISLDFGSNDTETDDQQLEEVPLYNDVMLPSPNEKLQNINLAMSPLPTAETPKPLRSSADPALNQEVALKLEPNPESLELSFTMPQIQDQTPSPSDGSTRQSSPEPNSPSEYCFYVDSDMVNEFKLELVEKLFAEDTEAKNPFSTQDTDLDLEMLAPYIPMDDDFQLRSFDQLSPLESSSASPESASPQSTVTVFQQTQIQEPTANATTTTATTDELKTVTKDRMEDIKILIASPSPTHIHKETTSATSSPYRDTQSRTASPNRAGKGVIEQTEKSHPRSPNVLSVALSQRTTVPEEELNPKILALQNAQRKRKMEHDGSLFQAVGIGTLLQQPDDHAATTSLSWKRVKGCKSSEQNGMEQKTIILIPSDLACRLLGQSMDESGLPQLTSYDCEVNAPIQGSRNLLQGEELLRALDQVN

The target in experiment [16] is Hepatocyte nuclear factor 6 (Homo sapiens) (UniProt Q9UBC0). Kind of experiment: ATG_HNF6_CIS: Attagene CIS-FACTORIAL HepG2 Assay for human Hepatocyte Nuclear Factor 6 (HNF6) (AID 2282952). The conditions noted are these: HepG2 Attagene cis-factorial HNF6 reporter transcription; actives raise or lower the signal. In a few lines:
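Endogenous factor activity read in transiently transfected HepG2 via promoter-regulated reporter transcripts. RNA harvested 24 h post-dosing, reverse-transcribed, PCR-amplified, FAM-labelled, HpaI-digested and resolved by capillary electrophoresis; fitted in both directions against DMSO.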

The target in experiment [17] is Heat shock factor protein 1 (Homo sapiens) (UniProt Q00613). Kind of experiment: ATG_HSE_CIS: Attagene CIS-FACTORIAL HepG2 Assay for human Heat Shock Transcription Factor 1 (HSE) (AID 2282953). The conditions noted are these: HepG2 HSE cis-reporter, Attagene RNA transcription; actives raise or lower the signal. The method in brief: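 Using HepG2 with transfected cis-driven reporter constructs, compound effects on endogenous factor activity are scored as reporter mRNA change at 24 h. Detection: RT-PCR, HpaI digestion, capillary electrophoresis; bidirectional fitting to DMSO.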
Chain of Heat shock factor protein 1 (Homo sapiens) (Q00613 whole entry, looked up): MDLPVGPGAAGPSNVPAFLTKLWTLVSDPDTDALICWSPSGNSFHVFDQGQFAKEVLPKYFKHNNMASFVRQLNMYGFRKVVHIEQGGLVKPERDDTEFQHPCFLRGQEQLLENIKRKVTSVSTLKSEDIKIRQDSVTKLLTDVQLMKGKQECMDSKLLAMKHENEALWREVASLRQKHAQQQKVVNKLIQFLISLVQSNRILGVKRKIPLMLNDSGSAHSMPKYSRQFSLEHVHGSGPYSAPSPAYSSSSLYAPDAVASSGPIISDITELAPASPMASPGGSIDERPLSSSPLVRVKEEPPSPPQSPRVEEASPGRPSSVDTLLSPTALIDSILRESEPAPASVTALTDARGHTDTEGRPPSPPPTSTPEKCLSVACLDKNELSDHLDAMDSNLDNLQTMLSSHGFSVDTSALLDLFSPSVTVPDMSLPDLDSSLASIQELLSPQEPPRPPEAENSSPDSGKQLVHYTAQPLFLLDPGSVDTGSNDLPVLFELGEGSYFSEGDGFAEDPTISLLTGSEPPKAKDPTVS

Experiment [18] in a line: ATG_MRE_CIS: Attagene CIS-FACTORIAL HepG2 Assay for human Metal Responsive Element (MRE) (AID 2282954). The conditions noted are these: HepG2 MRE cis-reporter transcription, Attagene multiplex; actives raise or lower the signal. In a few lines: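 RT-PCR/capillary electrophoresis readout of reporter mRNA, 24 h post-dosing, in HepG2 cells transfected with multiplexed cis-regulated reporter constructs. Gain or loss of signal fitted bidirectionally against DMSO baseline.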

The nature of experiment [19]: ATG_PBREM_CIS: Attagene CIS-FACTORIAL HepG2 Assay for human Phenobarbital-responsive Enhancer Module (PBREM) (AID 2282955). Particulars: HepG2 PBREM cis-reporter, Attagene multiplexed transcription; actives raise or lower the signal. In a few lines: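 HepG2, transient MRTU transfection, 24 h dosing; RNA → oligo(dT) RT → PCR → 6-FAM extension → HpaI → CE. Bidirectional fit vs DMSO.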

Each structure is given as a SMILES string. Activity calls are given as the source filed them. Rule for the calls: active = hit-call score of the fitted dose curve at least 0.9, where 1 is the maximum; inactive = score below 0.9.

Chain of Hepatocyte nuclear factor 6 (Homo sapiens) (Q9UBC0 whole entry, looked up): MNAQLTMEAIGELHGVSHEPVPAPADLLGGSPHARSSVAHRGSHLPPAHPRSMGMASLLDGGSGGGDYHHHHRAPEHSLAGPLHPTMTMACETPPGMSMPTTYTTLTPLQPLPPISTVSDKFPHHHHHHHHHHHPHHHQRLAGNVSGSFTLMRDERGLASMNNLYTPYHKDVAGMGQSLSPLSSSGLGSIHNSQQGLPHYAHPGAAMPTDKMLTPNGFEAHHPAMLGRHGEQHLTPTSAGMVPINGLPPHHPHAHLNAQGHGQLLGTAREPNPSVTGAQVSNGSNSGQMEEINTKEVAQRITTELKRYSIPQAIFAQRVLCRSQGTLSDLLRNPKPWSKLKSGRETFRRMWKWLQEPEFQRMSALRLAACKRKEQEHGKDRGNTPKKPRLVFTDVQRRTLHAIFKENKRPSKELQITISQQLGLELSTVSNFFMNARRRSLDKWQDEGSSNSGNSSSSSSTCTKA
Chain of Bile acid receptor (Homo sapiens) (Q96RI1 whole entry, looked up): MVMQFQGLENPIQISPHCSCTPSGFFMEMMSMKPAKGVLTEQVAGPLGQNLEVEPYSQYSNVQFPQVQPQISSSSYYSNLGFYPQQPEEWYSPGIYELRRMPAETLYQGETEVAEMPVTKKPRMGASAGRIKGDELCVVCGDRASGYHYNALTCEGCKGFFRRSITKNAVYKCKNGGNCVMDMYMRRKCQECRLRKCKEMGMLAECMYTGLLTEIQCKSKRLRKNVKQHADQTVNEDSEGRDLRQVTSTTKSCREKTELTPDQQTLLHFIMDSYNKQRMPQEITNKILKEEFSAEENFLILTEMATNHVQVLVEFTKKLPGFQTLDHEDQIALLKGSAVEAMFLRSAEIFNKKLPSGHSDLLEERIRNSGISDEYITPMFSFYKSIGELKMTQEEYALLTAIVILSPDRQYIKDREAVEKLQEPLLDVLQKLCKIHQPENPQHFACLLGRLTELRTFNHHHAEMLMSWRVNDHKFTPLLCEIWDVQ
Chain of Hepatocyte nuclear factor 3-beta (Homo sapiens) (Q9Y261 whole entry, looked up): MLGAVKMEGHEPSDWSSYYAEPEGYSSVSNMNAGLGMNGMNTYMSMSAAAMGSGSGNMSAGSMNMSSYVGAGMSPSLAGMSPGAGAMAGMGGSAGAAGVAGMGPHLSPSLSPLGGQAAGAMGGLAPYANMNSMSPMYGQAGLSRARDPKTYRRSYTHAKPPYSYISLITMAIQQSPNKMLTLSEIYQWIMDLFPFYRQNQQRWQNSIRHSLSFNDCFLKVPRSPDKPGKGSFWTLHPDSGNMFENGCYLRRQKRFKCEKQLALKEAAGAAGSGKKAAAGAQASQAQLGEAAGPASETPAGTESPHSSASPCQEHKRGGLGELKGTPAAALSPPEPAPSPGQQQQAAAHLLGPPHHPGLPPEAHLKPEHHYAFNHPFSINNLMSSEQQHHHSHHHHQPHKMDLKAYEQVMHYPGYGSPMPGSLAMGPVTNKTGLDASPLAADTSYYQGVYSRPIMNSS

In the case of `CC=O`, the outcome in [1], in experiment [2], in experiment [3], in [4], in [5] and in experiment [6] was inactive. In addition, the compound was classed as inactive in [7], in [8], in experiment [9], in experiment [10], in experiment [11] and in experiment [12]. In addition, the call in [13], in experiment [14], in experiment [15], in experiment [16], in experiment [17] and in [18] was inactive. Moreover, in experiment [19], the outcome was inactive.

In general, AC50 refers to the concentration at which the activity in the assay is half-maximal. `CCOC=O`: the result in experiment [1], in [2], in [3], in experiment [5], in [7] and in [8] was inactive. The compound was classed as inactive in experiment [9], in experiment [10], in experiment [11], in experiment [12], in experiment [13] and in experiment [14]. Besides, the outcome in experiment [15], in experiment [16], in experiment [17], in experiment [18] and in experiment [19] was inactive. Also, the AC50 in experiment [4] was 59.3 µM (active).

With `CCc1cccc(CC)c1NC(=O)C(=O)O`, the result in experiment [1], in experiment [2], in [3], in experiment [4], in experiment [5] and in experiment [6] was inactive. Besides, the result in experiment [7], in experiment [8], in experiment [10], in experiment [11], in [12] and in experiment [13] was inactive. Also, the call in experiment [14], in [15], in experiment [16], in experiment [17] and in experiment [19] was inactive.

In the case of `CC1COCc2cc3c(cc21)C(C)(C)C(C)C3(C)C` (centres undefined), the AC50 in [1] was 179 µM (active); in [8], 158 µM (active); in experiment [13] it was 163 µM (active); in [17], 147 µM (active); in [18], 144 µM (active). The outcome in experiment [2], in experiment [3], in experiment [4], in [5], in experiment [6] and in [7] was inactive. The call in experiment [9], in experiment [10], in experiment [11], in experiment [12], in [14] and in experiment [15] was inactive. For the same compound, the call in experiment [16] and in [19] was inactive.

For `C[C@]12CC[C@@H]3c4ccc(O)cc4CC[C@H]3[C@@H]1C[C@@H](O)[C@@H]2O`, the result in experiment [1], in [2], in experiment [3], in experiment [5], in [6] and in experiment [7] was inactive. Moreover, the compound was called inactive in experiment [8], in [9], in experiment [11], in [12], in [13] and in experiment [14]. The outcome in experiment [15], in experiment [16], in experiment [17] and in [18] was inactive.
